# In all, about 65,000 compounds went through this assay and about 2,100 (3.2%) showed an effect of 50% or more. The median lay at about -52%. The list comes from a sample in which strong results are over-represented; it also holds similar structures and randomly drawn compounds.
# System: Plasmodium falciparum
# Assay: Screen against P. falciparum Asexual Blood Stage (ABS), at 5uM
# Format: functional, Dd2
# Settings: tested at 5 uM
row,Compound,INHIBITION
1,Cc1nn(C)c2nc(-c3ccccn3)nc(NCCC3CCCN3C)c12 (stereo unspecified),-35.5%
2,CC(C)(C)NC(=O)C1CSCN1C(=O)CCc1ccco1 (stereo unspecified),-87.6%
3,Cc1ccc(N2N=C(C(=O)N(C)Cc3ccco3)NCC2=O)cc1,-13.2%
4,Cc1nc(CNCC2CN(C)CCO2)cs1 (stereo unspecified),-102%
5,CCCn1ncc(CN2C[C@@H]3CCCN3C[C@@H]2CCSC)c1C,29.3%
6,c1ccc(-c2noc(CCCN3CCCC3Cn3cccn3)n2)cc1 (stereo unspecified),31.8%
7,CCC(N)c1ccccc1OCC(=O)N1CCCC1 (stereo unspecified),52.5%
8,COc1ncccc1CNC(=O)c1c(C)oc(C)c1C,32.4%
9,O=C(Cc1ccncc1)N1C[C@H]2CC[C@@H](C1)N(Cc1ccccc1)C2=O,-99.2%
10,Cc1n[nH]c(NC(=O)c2ccc(COCC(F)(F)F)cc2)c1C,-94.3%
11,OCCC1CN(c2nc(-c3ccncc3)nc3c2CCNCC3)CCO1 (stereo unspecified),-97.5%
12,CCC(CNC(=O)c1ccccc1Br)N1CCc2ccccc2C1 (stereo unspecified),41.5%
13,Cc1nc(O)cc(C2CCN(Cc3cccc(F)c3F)C2)n1 (stereo unspecified),-81.4%
14,CCCc1cncnc1N1CCC(NCc2ccc(O)cc2)CC1,50.2%
15,O=C(c1ccc(F)cc1)N1CCN2C[C@H](OCc3cccnc3)C[C@H]2C1,1.13%
16,COc1ccc(OCCN(C)c2cc(C)nc(N)n2)cc1,63.7%
17,Cc1ccc(C(=O)N2C[C@H]3CCC[C@@]3(COc3ccccn3)C2)nc1,9.4%
18,Cc1ccc(CN2C[C@@H]3C[C@H](C(=O)Nc4cccnc4)[C@H](C2)O3)cc1,41.3%
19,Oc1cccc(-c2cc(C3CCN(Cc4cncnc4)C3)ccn2)c1 (stereo unspecified),-15.3%
20,COCCn1cc2c(n1)C(CNCc1ccc(F)cc1)OCC2 (stereo unspecified),-11.4%
21,Cn1cc(CNCCc2cccnc2)c(-c2cccnc2)n1,-35.7%
22,Cc1ncnc(N2CCCN(c3nc4ccccc4s3)CC2)c1C,-442%

row,Compound,INHIBITION
1,CN(Cc1ccoc1)C(=O)Cn1ncc(N(C)C)cc1=O,-36.7%
2,Cc1ccc(N2C[C@@H]3CN(C(=O)c4ccccc4)CCO[C@@H]3C2)nn1,-12.5%
3,Cc1ccc(C)c(OCc2nnc(SCC3CCCN(C)C3)o2)c1 (stereo unspecified),60.3%
4,CN(CCc1ccncc1)Cc1nccn1Cc1ccccc1,42.2%
5,Cc1cc(CC(C)Nc2ncc(C)c(N(C)C)n2)[nH]n1 (stereo unspecified),-13.9%
6,COC1CCN(CCNC(=O)NC(C)c2ccc(F)c(F)c2)CC1 (stereo unspecified),45.9%
7,Cc1ccc(CN2CCC3(C2)C(=O)N(CC2CC2)c2ccccc23)s1 (stereo unspecified),-74.8%
8,Cc1cc(N2CCCN(c3ccnc(C)c3)CC2)ccn1,-86.7%
9,Cc1cnn(C2CN(CC(=O)NCCCc3ccccc3)C2)c1,-108%
10,Nc1nccnc1CC1CCCN(Cc2ccnc3ccccc23)C1 (stereo unspecified),-53.7%
11,COC1CCN(CCNC(=O)NC(C)c2cccc(Cl)c2)CC1 (stereo unspecified),23.9%
12,CCN(Cc1ccncc1)C(=O)CCn1c(C)cc2ccccc21,56.5%
13,CN(C)c1nccc(N2CCO[C@H]3CN(Cc4nccn4C)C[C@H]32)n1,-73.7%
14,CC(C)c1noc(CCC(=O)N2CCSCC2)n1,-159%
15,CNS(=O)(=O)c1cccc(C(C)NCc2ccncc2)c1 (stereo unspecified),-51.1%
16,CN(C)C1Cc2ccccc2N(S(=O)(=O)c2ccc(C#N)cc2)C1 (stereo unspecified),49.9%
17,CN(Cc1noc(C2CC2)n1)C1CCN(Cc2nnc(C3CC3)o2)C1 (stereo unspecified),-122%
18,COCCNC(=O)[C@H]1CN(c2nnc(C)s2)C[C@H]2OCC[C@@H]12,-167%
19,Cc1c(C)n(Cc2ccncc2)c2nc3c(c(N)c12)CCCCC3,21%
20,N#Cc1cccc(S(=O)(=O)N2CCCCC2CCN2CCCC2)c1 (stereo unspecified),-4%
21,Cc1cc(C(=O)N(C)Cc2cnn(C)c2C)n(C)n1,-72.2%
22,CC(C)(C)c1cc(CN2C[C@H]3CC[C@@H](C2)N(Cc2ccccn2)C3)n[nH]1,47.7%

row,Compound,INHIBITION
1,Cc1nc(C)n(CC2CCCN2Cc2nc(C)c3ccccc3n2)n1 (stereo unspecified),55%
2,CC(C)(C)OC(=O)N1CCCN(Cc2ccon2)c2ccccc21,84.5%
3,Cc1nc(CN2CCc3nc(NC(C)C)nc(C)c3C2)cs1,-19.1%
4,Cc1cnn(CCNCC(O)COc2ccc(C#N)cc2)c1 (stereo unspecified),-106%
5,Cc1cc(C(=O)N2CCc3nc(N4CCOCC4)nc(C)c3C2)c(C)o1,-39.6%
6,CN(C)c1ccc(NC(=O)NCC2CCOC2)cn1 (stereo unspecified),33.3%
7,Cc1cc(CNc2cccc(Cl)c2C)no1,54.3%
8,CN(C)c1nc2c(c(N3CCC4(CC3)CNC(=O)C4)n1)CCCC2,-6.41%
9,Clc1ccc(CN(CCN2CCOCC2)Cc2cccnc2)cc1Cl,53.8%
10,COC(=O)c1c(Cl)c(C)nc2onc(C)c12,-117%
11,COc1ccc(F)c(CN(CCCn2ccnc2)Cc2ccc(C)s2)c1,39.5%
12,CN1CCC2(CC1)CC(NC(=O)c1csnn1)c1ccccc1O2 (stereo unspecified),-8.75%
13,CCc1cc(N2CCS(=O)(=O)CC2)n2nc(C)c(C)c2n1,-16.5%
14,O=C(NC1CCC1)[C@@H]1C[C@@H]2CCN(Cc3cccs3)C[C@@H]2O1,-168%
15,O=C(NCc1ccco1)[C@@H]1CCO[C@@H]2CCN(CC3CC3)C[C@@H]21,-37.9%
16,COc1ccc(-c2noc(CN3CCc4cncnc4C3)n2)cc1,6.71%
17,CCOCCN1C[C@H](c2cccc(OC)c2)[C@@H](N)C1,-3.38%
18,CCC[C@@H]1CN(C(=O)c2ccccc2C(C)=O)C[C@H]1N(C)C,-112%
19,Cn1cnc2c(N3CCCC3)nc(C3CCN(CC4CC4)CC3)cc21,68.8%
20,CO[C@@H]1c2ccccc2C2(CCN(C(=O)CNC(=O)C(C)C)CC2)[C@H]1O,-62.3%
21,Cc1cc(CN2C[C@@H]3CC[C@H]2CN(C2Cc4ccccc4C2)C3)on1,62.7%
22,Cc1ccc(CCNc2nc(-c3ccncc3)nc3c2CCNCC3)o1,-88.2%

row,Compound,INHIBITION
1,CCN1CCC(CNCc2cc(OC)ccc2OC)C1 (stereo unspecified),57.9%
2,Cc1ccc(CN2CC[C@H]3[C@H](CC(Cn4cccn4)N3C)C2)s1 (stereo partly specified),62.7%
3,CC(=O)N1CCCC1c1nnn2cc(-c3ccncc3)ccc12 (stereo unspecified),-69.2%
4,Cc1noc(CN2C[C@@H]3CC[C@H]2CN(C2Cc4ccccc4C2)C3)n1,3.93%
5,CC(Cn1ccnc1)NC(=O)C1(c2ccc(F)cc2)CC1 (stereo unspecified),-96.5%
6,Cc1ccc(C(=O)NCCCNS(C)(=O)=O)cc1-n1cccc1,-137%
7,N#Cc1ccc(CN2CCCC2Cn2cccn2)c(F)c1 (stereo unspecified),-129%
8,O=C(c1cc(C2CC2)on1)N1CCCC(n2cncn2)C1 (stereo unspecified),-34.5%
9,COc1ccc(-n2cnnc2SCC(=O)NC(C)C)cn1,-44.5%
10,Cc1cc2c(cc1Cl)C=CC1(CCN(C(=O)N3CCOCC3)CC1)O2,-24%
11,Cc1cccc(N2CC[C@H]3[C@H](CO[C@@H]3CN(C)Cc3ccco3)C2)n1,7.29%
12,Cc1ccc(S(=O)(=O)c2ncccc2CN2CCN(C)CC2)cc1,24.6%
13,CCc1nnc(Nc2cccc(C3CCN(S(=O)(=O)N(C)C)CC3)n2)s1,7.99%
14,COc1cc(CNC(C)c2cccc(Cl)c2)cc(OC)c1OC (stereo unspecified),63.5%
15,CCNC(=O)[C@@H]1C[C@H](N)CN1c1cc(C(F)(F)F)nc(N(C)C)n1,20.4%
16,CC(C)n1c(=O)c2ccccc2n(CCN(C)C)c1=O,36.1%
17,Cc1ccc(=O)n(CC2(O)CCN(Cc3c(F)cccc3F)CC2)n1,-42.4%
18,Cc1ccnc(NC(=O)CCc2cnn(C)c2C)c1,-26.3%
19,CCc1ccc(C2CC(=O)Nc3c2c(=O)[nH]n3C(C)C)cc1 (stereo unspecified),-113%
20,Cc1ccc(N2CC[C@@H]3[C@@H]2CCN3C(=O)Cc2ccsc2)nn1,-93.9%
21,CCc1nc(C2CCCN2CCCc2nc3ccccc3o2)no1 (stereo unspecified),-157%
22,Cc1noc(C)c1CN1CCc2ncnc(-c3ccncc3)c2CC1,-104%

row,Compound,INHIBITION
1,O=C([C@H]1C[C@H]2OCC[C@H]2N(CC2CCOCC2)C1)N1CCCCO1,-23.2%
2,COCC(=O)N1CCC2(CC1)CC(COC)N(Cc1ccccn1)C2 (stereo unspecified),-56%
3,Cc1ccsc1C(Cc1ccccc1)NC(=O)CNC(=O)C1CC1 (stereo unspecified),69.9%
4,Cc1csc(N2CCCN(c3cc(C)nc(C)c3C#N)CC2)n1,-45.8%
5,CC(C)(O)CN1CCN(C(=O)c2cnn(-c3ccccc3F)c2)CC1,-73.1%
6,Cc1ccc(NC2CCN(C(=O)c3ccc(C)o3)CC2)nn1,53.6%
7,O=c1[nH]c(-c2ccncc2)ncc1-c1ccnc(NC2CCCCC2)n1,-61.7%
8,FC(F)(F)c1nc(NC2CCCCC2)c2ccccc2n1,-10.5%
9,CC(NC(=O)N1CCN(c2cccs2)CC1)c1ccc(C#N)cc1 (stereo unspecified),63.2%
10,O=C(c1ccc[nH]1)N1C[C@@H]2CC[C@H]1CN(C1Cc3ccccc3C1)C2,-60.5%
11,CN1C(Cn2cccn2)C[C@@H]2CN(Cc3cnn(C)c3)CC[C@@H]21 (stereo partly specified),-48.5%
12,c1cnnc(N2CCCC2CNCc2nc3ccccc3o2)c1 (stereo unspecified),-31.6%
13,CN(C)CCOCC1CN(Cc2cccs2)Cc2ccnn2C1 (stereo unspecified),63.4%
14,CC(c1ccccc1)N1CCC(NC(=O)CCc2ccsc2)CC1 (stereo unspecified),54.8%
15,CN(C)CC1(O)CCCN(c2noc(-c3ccccc3)n2)CC1 (stereo unspecified),-3.62%
16,N[C@@H](C(=O)N1CCN(c2ccccc2Cl)C(=O)C1)c1ccccc1,-17.6%
17,CCC1=NC2(CCC(C(=O)Nc3ccc(C)nc3)CC2)C(=O)N1C (stereo unspecified),-28.2%
18,COCCN1CCN(C(=O)N2CCCC2)Cc2ccc(C)nc21,-114%

# Source: ChEMBL document CHEMBL4513216, “Probing the Open Global Health Chemical Diversity Library for Multistage-Active Starting Points for Next-Generation Antimalarials” (ACS Infect Dis, 2020)
